Inconclusive results are not listed. Where a call stands in place of a potency, no number is given. A number with no mark means an inactive call. Calls of active or inactive are those of the source. The call rests on the fitted dose curve.

The target in the assay is D(2) dopamine receptor (Homo sapiens) (UniProt P14416). The assay can be described thus: Dopamine D2 receptor (DRD2) small molecule agonists, cell-based qHTS assay (AID 1963594). Further: nearly all actives have a fitted effect of over 35% in size. As to conditions: HEK293-DRD2 cAMP HTRF, agonist mode, 30 min; series mostly up to 92.4 µM. The text has this: National Center for Advancing Translational Sciences [NCATS]
Chain of D(2) dopamine receptor (Homo sapiens) (P14416 whole entry, looked up): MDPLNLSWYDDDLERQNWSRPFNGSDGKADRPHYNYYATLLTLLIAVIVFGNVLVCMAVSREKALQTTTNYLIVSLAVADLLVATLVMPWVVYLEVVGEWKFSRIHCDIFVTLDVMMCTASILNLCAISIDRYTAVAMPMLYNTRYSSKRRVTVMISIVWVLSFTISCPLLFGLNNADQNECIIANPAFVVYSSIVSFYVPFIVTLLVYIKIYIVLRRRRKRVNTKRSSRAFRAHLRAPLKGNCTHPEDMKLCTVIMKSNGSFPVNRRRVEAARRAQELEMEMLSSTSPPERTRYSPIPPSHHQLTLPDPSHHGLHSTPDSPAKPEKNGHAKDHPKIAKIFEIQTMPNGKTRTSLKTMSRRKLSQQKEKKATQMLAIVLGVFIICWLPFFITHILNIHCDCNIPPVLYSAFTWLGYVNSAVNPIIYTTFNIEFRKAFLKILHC
Division of Preclinical Innovation [DPI]
U.S. Environmental Protection Agency [EPA]
National Institutes of Environmental Health Sciences [NIEHS]
National Toxicology Program [NTP]
U.S. Food and Drug Administration [FDA]
DRD2 is the D2 subtype of the dopamine receptor, which is coupled to Gi subtype of G protein-coupled receptor. This G protein-coupled receptor inhibits adenylyl cyclase activity. The DRD2-HEK293 cell line stably expressing D2 dopamine receptor can be used for screening agonists and antagonists of interactions between D2 and its ligands. The Hek293-DRD2 cAMP assay is based on HTRF technology. It measures changes of cAMP accumulation in response to Gi coupled GPCR activation or inhibition.
Tox21 Assay Protocol Summary:
DRD2-Hek293 cells were dispensed at 600 cells/3uL/well in 1536-well white plates using a Multidrop Dispenser. After the assay plates were incubated at a 37 C/5% CO2 incubator for 24 h, 1 uL of Ro20-1724 at final concentration of 0.1 mM was transferred to the assay plate by a Flying Reagent Dispenser. Following Ro20-1724 addition, 23 nL of compound dissolved in DMSO, positive controls or DMSO only was added to the assay plates via Wako pintool station. The assay plates were incubated at room temperature for 10 min. Next, 1 uL of NKH477 at 200nM was added into the plates. After the assay plates were incubated at room temperature for an additional 30 min, 2.5 ul/well of cAMP-d2 and 2.5 ul/well of anti-cAMP-cryptate were added respectively into the assay plates using a Flying Reagent Dispenser. The plates were incubated at room temperature for 1 h. The fluorescence intensity in the plates was measured at 340 nm excitation and 665 & 620 nm emission by an Envision plate reader.
For orientation: qHTS replaces the single test concentration by a dilution series.
Consider `OCCc1ccccn1`, for which the Potency entry was “inactive”.

For `FC(F)(F)c1ccccc1Cl`, the Potency result was “inactive”.

For the compound `NCCC(O)(P(=O)(O)O)P(=O)(O)O`, the Potency entry was “inactive”.

Regarding `BrC1CCC(Br)C(Br)CCC(Br)C(Br)CCC1Br` (stereo not given), the Potency result was “inactive”.

Turning to `CC(C)CCCC(C)CCCC(C)CCCCC(C)CCCC(C)CCCC(C)C` (stereo not given), the Potency entry is “inactive”.

As to `O=Cc1ccc(F)cc1`, the Potency result is “inactive”.

On to `C[C@@H](O)[C@H]1C(=O)N2C(C(=O)O)=C([C@H]3CCCO3)S[C@H]12`, for which the Potency result is “inactive”.

For `CCOCCOC(=O)/C=C/c1ccc(OC)cc1`, the Potency result is “inactive”.

With `C=CC(C)(O)CCC=C(C)C` (stereo not given), the Potency result was “inactive”.

Consider `c1ccc(CNc2ncnc3c2ncn3C2CCCCO2)cc1` (stereo not given), for which the Potency entry is “inactive”.

Take `SCCSCCS`: the Potency entry is “inactive”.

As to `F[Si-2](F)(F)(F)(F)F`, the Potency entry is “inactive”.

`COc1nc(N)nc2nc[nH]c12`: the Potency entry was “inactive”.

In the case of `CCCC1O[C@@H]2C[C@H]3[C@@H]4CCC5=CC(=O)C=C[C@]5(C)[C@H]4[C@@H](O)C[C@]3(C)[C@]2(C(=O)CO)O1` (stereo not given in full), the Potency entry was “inactive”.

Regarding `c1cnccn1`, the Potency entry was “inactive”.

Turning to `CN(Cc1cnc2nc(N)nc(N)c2n1)c1ccc(C(=O)N[C@@H](CCC(=O)O)C(=O)O)cc1`, the Potency entry is “inactive”.

Turning to `O=Cc1ccc(C(=O)O)cc1`, the Potency result was “inactive”.

`CO[Si](CCCNCCC[Si](OC)(OC)OC)(OC)OC`: the Potency result is “inactive”.

On to `CCCCCC(=O)CC`, for which the Potency entry was “inactive”.

Consider `CC(CN1c2ccccc2Sc2ccccc21)N(C)C` (stereo not given), for which the Potency entry is “inactive”.

For the compound `Cn1c(=O)c2[nH]c(Br)nc2n(C)c1=O`, the Potency result is “inactive”.

Consider `CN(C)C(=S)SC(=S)N(C)C`, for which the Potency entry was “inactive”.

In the case of `CCCCCCCCCCCCCCO`, the Potency entry is “inactive”.

`CCCCCCCCC(=O)OCC`: the Potency entry was “inactive”.

`O=c1oc2c(O)c(O)cc3c(=O)oc4c(O)c(O)cc1c4c23`: the activation is 15.6% [at 19 µM].

Regarding `CC[C@H](C)[C@H](N)C(=O)O`, the Potency entry was “inactive”.

For `FC(F)(F)/C(=N\OCC1OCCO1)c1ccc(Cl)cc1`, the Potency result is “inactive”.

Turning to `O=C[O][Al]([O]C=O)[O]C=O`, the Potency entry is “inactive”.

Take `CC1=CCC(=O)O1`: the Potency entry is “inactive”.

Consider `COc1cc(C(=S)N2CCOCC2)ccc1O`, for which the Potency entry is “inactive”.

Consider `N[C@@H](CCC(=O)Nc1ccc([N+](=O)[O-])cc1)C(=O)O`, for which the Potency result was “inactive”.

On to `CCCCCC/C(C=O)=C\c1ccccc1`, for which the Potency result was “inactive”.

`COc1ccc(N)c(OC)c1`: the Potency result is “inactive”.

With `COC(=O)/C=C(/C)N`, the Potency entry is “inactive”.

As for `NCCO`, the Potency entry was “inactive”.

On to `CN1[C@@H]2CC[C@H]1CC(NC(=O)n1c(=O)[nH]c3ccccc31)C2` (stereo not given in full), for which the Potency result is “inactive”.

As for `CCCCCCCCCCCC(=O)N(C)CC(=O)O`, the Potency result is “inactive”.

As for `CCCCCCCCCCCCCC[P+](CCCC)(CCCC)CCCC`, the Potency result was “inactive”.

Regarding `CC(C)CCCCCCCCCCCCCCC(=O)O`, the Potency entry is “inactive”.

With `CC(=O)O[C@H](CC(=O)[O-])C[N+](C)(C)C`, the Potency result is “inactive”.

The record behind these values is PubChem BioAssay (Tox21).
